Measurements reported in PubChem BioAssay AID602313 (National Center for Advancing Translational Sciences (NCATS), 2012).
The whole screen tested about 390,000 compounds, of which about 760 (0.19%) were called active. A call without a number means that no potency is given here. Roughly 3% stayed inconclusive and do not appear here. The call rests on the fitted dose curve; in most records, active means well fitted inhibition curve with a large enough effect; inconclusive means small, poorly fitted or top-dose-only effect; inactive means flat fitted curve, though single readings scatter. Many of the other results were omitted from the sample, so actives are more common in it than they were.

Assay: qHTS for Inhibitors of Vif-A3F Interactions: qHTS; further: nearly all actives have a fitted effect of over 65% in size
Settings: HeLa A3F-eYFP + Vif (tagged APOBEC3F with the HIV-1 protein that degrades it), YFP fluorescence increase; series mostly up to 46.1 µM
From the text: The recent discovery and characterization of host restriction factors, which provide a potent defense to invading retroviruses, has provided new targets for antiviral drug development. APOBEC3G (A3G) and APOBEC3F (A3F) are potent cytidine deaminases that block HIV-1 replication; HIV-1 expresses the Vif protein, which counteracts A3G and A3F by binding to them and inducing their proteasomal degradation. The Vif-A3G and Vif-A3F interactions provide two potential targets for development of small molecules which can interfere with the ability of Vif to degrade A3G or A3F. […] To identify inhibitors that can interfere with Vif mediated degradation of A3G and A3F, we have developed Hela cell lines that stably express A3G or A3F tagged with eYFP at the C-terminal end (A3G-eYFP or A3F-eYFP, respectively) and Vif. In the absence of an inhibitor, Vif induces degradation of A3G-eYFP and A3F-eYFP, and the cells are not fluorescent. In the presence of an inhibitor, it is expected that Vif will be unable to degrade A3G-eYFP and/or A3F-eYFP, resulting in an increase in yellow fluorescence. In this assays Vif A3F was screened against the Molecular Library Small Molecule Repository (MLSMR). NIH Chemical Genomics Center [NCGC] NIH Molecular Libraries Probe Centers Network [MLPCN] MLPCN Grant: MH093245 Assay Submitter (PI): Vinay Pathak, National Cancer Institute
5 uL of 700 cells/well of A3F-YFP cells are dispensed into black, clear bottom plates. The plates are incubated overnight at 37 deg C. 23 nL of compounds are added by pintool. The plates are incubated overnight at 37 deg C and then read on the TTP Acumen (Ex 488/ Em 500-530).
Potency means the concentration at half of the fitted maximal effect.

Row | SMILES | Potency
1 | CCCCn1c(=O)c2oc3ccccc3c2n(CC(=O)Nc2ccccc2OC)c1=O | inactive
2 | Cc1cccc2cc3c(N)c(C(=O)N4CCCc5ccccc54)sc3nc12 | 11.2 µM (active)
3 | S=c1[nH]c2ccccc2c2ccccc12 | inactive
4 | COc1cc(CN(C(=O)c2ccccc2Br)c2ccccn2)cc(OC)c1OC | inactive
5 | O=C(Nc1ccccc1F)C(c1ccccc1)N1Cc2ccccc2C1=O (configuration not stated) | inactive
6 | C[C@@H](Nc1nc(-c2ccccc2)nc2c1oc1ccccc12)C(=O)O | inactive
7 | COc1cc(NC(=O)Cn2c(=O)n(Cc3ccco3)c(=O)c3oc4ccccc4c32)cc(OC)c1 | inactive
8 | CCCCNC(=O)C1CCCN(c2nnc(C)c3c(C)n(-c4ccc(Cl)cc4)nc23)C1 (configuration not stated) | inactive
9 | CCOCCCNC(=O)c1c(NC(=O)Cc2coc3ccc(C)cc23)sc2c1CCC2 | inactive
10 | Cc1cc(C)cc(NS(=O)(=O)c2cc3c(cc2C)NC(=O)CO3)c1 | inactive
11 | Cc1ccc(CSc2nc3cccnc3n2Cc2ccc(C(=O)NC3CC3)cc2)cc1 | inactive
12 | Cc1ccc(NC(=O)c2nc(S(=O)(=O)Cc3cccc(C)c3)ncc2Cl)cc1 | inactive
13 | Fc1ccc(-c2nn(-c3ccccc3Cl)c3c2cnc2ccccc23)cc1 | inactive
14 | COc1ccc2c(c1)c(=O)c(S(=O)(=O)c1ccc(F)cc1)cn2CC(=O)Nc1ccc(C)cc1C | inactive
15 | CCn1cc2nc(SCc3cccc(F)c3)n(CCc3ccccc3)c(=O)c2n1 | inactive
16 | CCN(CCCNC(=O)c1cc2cc3cc(OC)ccc3nc2s1)c1ccccc1 | inactive
17 | COCCNc1nc(-c2ccccc2)nc2c1oc1ccccc12 | inactive
18 | CCOC(=O)c1cnc2c(C)cc(Cl)cc2c1NCCc1ccc(OC)c(OC)c1 | inactive
19 | COc1ccc(-c2cn3c(n2)sc2cc(C(=O)Nc4ccc(F)cc4)ccc23)cc1 | inactive
20 | O=C(NCc1ccco1)C1CCCN(S(=O)(=O)c2cccc3nonc23)C1 (configuration not stated) | inactive
21 | Cc1cccc(-n2c(O)c(C=Nc3ccccc3N)c(=O)[nH]c2=O)c1 | inactive
22 | C[n+]1ccc(/C=C/c2c[nH]c3ccccc23)cc1 | 10 µM (active)
23 | O=C(Cc1ccc(Cl)cc1)Nc1ccc2nn(-c3ccc(Cl)cc3)nc2c1 | inactive
24 | COc1cc(NC(=O)c2cc3ccc4cccnc4c3[nH]2)cc(OC)c1OC | inactive
25 | Cc1ccc2sc(N(Cc3cccnc3)C(=O)C3COc4ccccc4O3)nc2c1C (configuration not stated) | inactive
26 | COc1cc2c(cc1OC)C(COc1ccc(F)cc1)N(C(=O)c1ccccc1F)CC2 (configuration not stated) | inactive
27 | Cc1ccc2nc(/C(C#N)=C/c3ccccc3F)[nH]c2c1 | inactive
